The values that follow come from ChEMBL document CHEMBL4513216, “Probing the Open Global Health Chemical Diversity Library for Multistage-Active Starting Points for Next-Generation Antimalarials” (ACS Infect Dis, 2020).

Out of some 69,000 compounds screened, about 8,600 (12%) showed an effect of 50% or more. The list comes from a sample in which strong results are over-represented; it also holds similar structures and randomly drawn compounds.

The test concerns Plasmodium berghei. In words: Screen against P. berghei liver stage (PbLuc), transformed with Luciferase, at 10uM. It counts as functional, HepG2. The following applies: tested at 10 uM.
Take `Cn1ccc(C(=O)NC2CCN(c3ncccn3)CC2)cc1=O`: the INHIBITION is listed as 18.4%.
On to `Cc1ccc(S(=O)(=O)NCC2CNCCOC2)cc1Cl` (stereo unspecified), for which the INHIBITION was found to be -95.7%.
The result for `Cc1ccc(CN(Cc2ccccn2)C(=O)C2CCCCCN2C)s1` (stereo unspecified) reads 27.6%; that for `Cn1cc(-c2csc(N3CCSCC3)n2)cn1`, -42.1%; that for `c1ncc2c(n1)CN(CC1CCCCO1)CC2` (stereo unspecified), 87.1%.
The result for `Cc1cc(N(C)Cc2cc(C)on2)n2nc(C)c(C)c2n1` reads -45.4%; that for `Cn1ncc2c(=O)[nH]c(CN3CCCC3c3ccsc3)nc21` (stereo unspecified), -19.6%; that for `Cc1ncnc2c1CCN(C(=O)c1cccnc1)CC2`, -2.17%.
The result for `CNC(=O)c1n[nH]c2c1C(c1cccc3nsnc13)CC(=O)N2` (stereo unspecified) reads 46.9%; that for `CC(NCc1cccn1C)c1noc(-c2ccc(Cl)cc2)n1` (stereo unspecified), -1.15%.
Consider `O=C1CCCN1CCCNCc1cc(O)c2cccc(F)c2n1`, for which the INHIBITION is -15.8%.
As for `CCc1ccc(C(=O)O)cc1S(=O)(=O)Nc1ccc2c(c1)OCCO2`, the INHIBITION is listed as 28%.
The result for `O=C1NCCN1CCNc1cc(-c2ccncc2)nc2ccnn12` reads -4.91%.
The result for `CCOC1CC2(CCN(c3cnccn3)CC2)c2ccccc21` (stereo unspecified) reads 37.9%; that for `CN1C(=O)CC(c2cnn(C)c2)C12CCN(C(=O)c1ccc[nH]1)CC2` (stereo unspecified), 37.8%; that for `CN(C(=O)c1ccccc1F)[C@@H]1CC[C@@H](O)[C@@H]1O`, 34.1%.
Turning to `Fc1cccc(C2CCCCN2Cc2nc(-c3cnccn3)no2)c1` (stereo unspecified), the INHIBITION is reported as -12.6%.
Take `Cc1ccc(-c2nn(-c3cccc(F)c3)cc2CN(CCO)CCO)o1`: the INHIBITION was found to be 27.4%.
Consider `O=C(O)CCc1nc2nccc(C(F)(F)F)n2n1`, for which the INHIBITION is reported as -25.6%.
`Cc1nc(NC(=O)NC2CC(=O)N(C)C2)nn1C(C)C` (stereo unspecified): the INHIBITION came to 40.6%.
As for `CCn1cnnc1CNC(=O)N1CCN(CCc2ccccc2)CC1`, the INHIBITION was 23.4%.
The result for `Cn1ccnc1CN(CCCO)CC(F)(F)F` reads 54.8%.
Take `Cc1cnn(CCNc2ncnc3c2CCN(CC2CCOC2)CC3)c1` (stereo unspecified): the INHIBITION is listed as 60%.
As to `Cc1cc(CNC(=O)CC2CCN(C(C)C)CC2)n(C)n1`, the INHIBITION turned out to be 60.8%.
The result for `CC1(C)CNC(=O)CN(C(=O)CCc2ccccc2)C1` reads 40.4%.
The result for `CC(C)N1CCC(NC(=O)c2cn(-c3ccc(F)cc3)nn2)C1` (stereo unspecified) reads 23.7%; that for `Cc1nc2c(c(C)c1CC(=O)Nc1ccccc1F)c(=O)[nH]n2C`, 60.9%.
The result for `Cc1nnsc1C(=O)NCC1CCN(c2ccccn2)CC1` reads 14.6%.
`CCCN1Cc2cc(Br)ccc2OCC1=O`: the INHIBITION turned out to be 68%.
The result for `COCC(O)CN1CCC(=O)N(CC2CC2)Cc2ccccc21` (stereo unspecified) reads 21.5%; that for `Cc1ccc(C(=O)NCc2cc(F)ccc2N2CCCN(C)CC2)o1`, 42.1%; that for `CC(C)CC1CC(=O)Nc2c1cnn2Cc1ccco1` (stereo unspecified), 50.2%.
`CCOc1cccc(C(=O)NCCC(=O)Nc2ccncc2)c1`: the INHIBITION is given as 46.6%.
Take `COc1ccccc1OCCNC(=O)CN1CCN(C)CC1C` (stereo unspecified): the INHIBITION turned out to be 16.657%.
The result for `Cc1nc(-c2nc(C(=O)NC3CC3)c3ccccn23)cn1C(C)C` reads 43%; that for `Cc1ncsc1C(=O)NC1CCN(Cc2cccc3c2OCCO3)CC1`, 33.8%.
Take `CN1CCC(NCC(O)c2cccc(OCc3ccccc3)c2)CC1` (stereo unspecified): the INHIBITION was 14.9%.
The result for `N#CCCCOc1cccnc1NC(=O)CCC1CCCC1` reads -12.1%.
On to `CC(=O)N1CCCN(C(=O)CCc2c(C)nc3ccnn3c2C)CC1`, for which the INHIBITION is recorded as 10%.
The result for `Cc1cnc(N2CCC3(CCN(CC4CCCC4)C3=O)CC2)nc1` reads -9.74%; that for `O=C(c1cccs1)N1CCc2ncnc(C3CCOC3)c2CC1` (stereo unspecified), 53.2%.
The result for `O=C(c1cnn2c1OCCC2)N1CCC(Cc2ccccc2)CC1` reads 13.6%; that for `COCC(=O)N1CCCCC1c1nc(N(C)C)ncc1-c1cc(C)no1` (stereo unspecified), 17.435%; that for `COC(=O)[C@H](CSC)Nc1nc(C2CCCC2)nc2c1cnn2C`, 52.6%.
On to `CS(=O)(=O)N1C[C@H]2CC[C@@H](C1)N(C(=O)CCn1cnc3ccccc31)C2`, for which the INHIBITION stood at 12.9%.
The result for `Cc1ccc2c(c1)c(CNC(=O)C1CC(=O)N(C3CCCC3)C1)nn2C` (stereo unspecified) reads 38.5%; that for `CS(=O)(=O)N1CCCC(Cc2cncc(Br)c2)CC1` (stereo unspecified), 29.3%.
Consider `CCN1CCC(CC(=O)N(C)C(C)c2cncs2)CC1` (stereo unspecified), for which the INHIBITION is 0.825%.
Turning to `Cc1ccc(C(=O)N2CCC3(CCC(=O)N(CCCO)C3)CC2)c(O)c1`, the INHIBITION came out at -45%.
The result for `c1cc(CN2CCOCC3(C2)CN(Cc2nccs2)CCO3)ccn1` (stereo unspecified) reads 34.4%; that for `COc1ccccc1[C@@H]1CN(Cc2ccc3nsnc3c2)C[C@H]1C(=O)O`, 68.2%.
The result for `CCCC1(C(=O)O)CCCN(C(=O)c2cc(Cl)ccc2F)C1` (stereo unspecified) reads 36.5%.
Take `O=c1[nH]c(COc2ccccc2Cl)nc2c1CCNC2`: the INHIBITION turned out to be 2.15%.
The result for `O=C(NCc1nnc2n1CCC2)c1cn(-c2ccccc2Br)nn1` reads 50.4%; that for `Fc1ccc(CN2CC[C@H]3O[C@@H](COCC4CCOCC4)CC[C@H]32)cc1`, 56.3%.
The result for `CN(C)C(=O)N1CCC[C@]2(C(=O)N(C)C)CN(c3ccccn3)C[C@@H]2C1` reads -2.35%.
The result for `CCn1nccc1CNC(=O)NC1CCCCC1` reads 26.8%.
Regarding `Cc1cnn(CC2CCCN2C(=O)c2ccc(F)c(F)c2)c1` (stereo unspecified), the INHIBITION is recorded as -63.3%.
The result for `CC(=O)c1c(F)cccc1NCC(O)c1ccc(F)c(F)c1` (stereo unspecified) reads 15.7%; that for `C=c1occc1=C1NC(c2cccc(CN3CCOCC3)c2)=NO1`, -2.69%; that for `Cc1nnc2n1CCN(C(=O)c1cn(-c3ccc(F)cc3)nn1)C2`, -6.39%.
Take `COc1ccc2c(c1)C1(CCN(Cc3nccs3)CC1)N(C)CC2`: the INHIBITION stood at 51.3%.
The result for `COCCOc1cc(C)ccc1NC(=O)N(C)Cc1cnn(C)c1` reads -58%; that for `O=C1CCC2(CCCN(C(=O)Cc3cccnc3)C2)N1` (stereo unspecified), 0.112%; that for `CNC(=O)C1CCCCN1C(=O)Cc1csc(-c2ccc(C)o2)n1` (stereo unspecified), -7.72%.
The result for `CNCC(=O)Nc1ccc(-c2cnc(NCCS(C)(=O)=O)nc2)cc1` reads 54.5%; that for `CCS(=O)(=O)N1Cc2ccnn2CC(c2nc(C)no2)C1` (stereo unspecified), -5.63%; that for `O=C(c1nn[nH]c1Nc1cccc(Cl)c1)N1CCSCC1`, 8.38%.
On to `CN(C)S(=O)(=O)c1ccc(-c2nc(C#N)c(NC(C)(C)C)o2)o1`, for which the INHIBITION is 16%.
The result for `Cc1ccc(CN2CCc3c(nc4cc(C5CC5)nn4c3O)C2)s1` reads 44.3%; that for `O=C(NCCn1ccc(-c2ccccn2)n1)C1CCC1`, 14.3%; that for `CC(=O)N1CCc2[nH]nc(C(=O)N3CC=CC3)c2C1`, 23.1%.
The result for `Cc1nc2sccn2c1C(=O)N1CCc2c(nc(N)[nH]c2=O)C1` reads -31.6%.
The result for `CN(C)C(CNC(=O)NCCOc1ccccc1)c1ccco1` (stereo unspecified) reads -90.7%.
As to `COCc1ccccc1NC(=O)CCNC(=O)c1ccoc1`, the INHIBITION was -77.9%.
The result for `COCCc1noc(CN2CCCC2c2noc(C)n2)n1` (stereo unspecified) reads -5.32%.
As for `CCN(CC1CN(Cc2ccccn2)CCO1)c1cccnn1` (stereo unspecified), the INHIBITION was -32.2%.
`CN(C)c1ccc(CC2CCCN(c3cnccn3)C2)nn1` (stereo unspecified): the INHIBITION is -14.2%.
In the case of `CN(C)CC(O)Cn1cc(NCc2ccc(Br)cc2)cn1` (stereo unspecified), the INHIBITION turned out to be 33.1%.
In the case of `CCNc1cc2c(nn1)CCN(C(=O)C1CCc3ccccc31)C2` (stereo unspecified), the INHIBITION came out at 11.2%.
The result for `O=C(NCCNc1ccc(C(F)(F)F)cn1)c1ccc(Cl)cc1F` reads 29.4%.
In the case of `CC(C)CC(=O)N1CC(=O)c2sc(Nc3ccc(F)cc3F)nc2C1`, the INHIBITION came to 63.4%.
The result for `Cn1cccc1C(=O)N1C[C@@H]2CC[C@H]1CN(Cc1cscn1)C2` reads -9.39%.
Regarding `Cc1cccc(C(=O)N2CCn3c(CN4CCN(C)CC4)cnc3C2)n1`, the INHIBITION turned out to be 68.4%.
The result for `CS(=O)(=O)c1cncnc1C1CCCN(C(=O)Nc2ccccc2F)C1` (stereo unspecified) reads -8.76%; that for `COCCNC(=O)[C@H]1CN(c2ncccn2)C[C@H]2OCC[C@@H]12`, 55.5%.
The result for `CC(=O)N1CCCC(c2nnc3n2CCN(C(=O)C2CCCCC2)C3)C1` (stereo unspecified) reads 33.39%; that for `CN(Cc1ccc(F)cc1)Cc1cc2c(cc1Br)OCCO2`, 44.8%; that for `CC1(C)COCCN1C(=O)Cc1cc(Cl)c2c(c1)OCCO2`, -117%.
The result for `O=C(NCc1cccs1)c1nc2c(o1)CN(C(=O)c1cccnc1)C2` reads -4.4%; that for `CN(Cc1nnc(C2CC2)n1C)C1CCN(Cc2nccn2C)C1` (stereo unspecified), 21.6%.
Regarding `Cn1cc(CN2CC[C@H]3O[C@@H](COCc4cccnc4)CC[C@H]32)cn1`, the INHIBITION was determined as 3.11%.
For the compound `CN(C)Cc1cc(=O)n2c(n1)CN(C(=O)c1ccc[nH]1)CCC2`, the INHIBITION is 32.1%.
The result for `Cc1cccc(C(C)C)c1NC(=O)CN(C)C(C)c1nccs1` (stereo unspecified) reads 73.6%; that for `CCOC(=O)CCNC(=O)N1CCCC(CNC(=O)c2ccco2)C1` (stereo unspecified), 15.7%; that for `NC(=O)CSCC(=O)NC1(c2cccc(Br)c2)CC1`, 8.99%.
The result for `O=C(Nc1cc(F)ccc1OCC1CCCO1)N1CCSCC1` (stereo unspecified) reads 41.2%; that for `CCOC(=O)N1CCN(C(=O)c2sc(-c3ccccc3)nc2C)CC1`, 74.7%; that for `COc1ccc(CN2CCCCCC2c2cccs2)c(OC)c1` (stereo unspecified), 10.2%.
The result for `CN1CCN([C@H]2COC[C@@H]3CN(Cc4cccnc4)C[C@@H]32)CC1` reads 57.9%; that for `CC(C)c1cc(NCC(O)c2ccncc2)n2nccc2n1` (stereo unspecified), 0.897%; that for `Cc1cc(C)n(C2CCCN(C(=O)c3ccc4c(c3)COC4)C2)n1` (stereo unspecified), 15.815%.
For the compound `OCc1n[nH]c(-c2ccc(F)cc2)n1`, the INHIBITION is -17%.
For the compound `CCOC(=O)N1CCN(C(=O)c2cc(OCC)c3ccoc3c2)CC1`, the INHIBITION is reported as 58.2%.
As to `COC[C@@]12CCO[C@@H]1CCN(C(=O)c1ccc(F)c(F)c1)C2`, the INHIBITION is -30.6%.
The result for `O=C(NCCN1CCNC1=O)c1cnc(-c2cccnc2)nc1` reads 15.64%.
